An excerpt weighted towards active compounds, which were near 2% of everything screened.
A3A deaminase = APOBEC3A ssDNA deaminase inhibitors, primary screen, selectivity assay for APOBEC3G inhibitor project, biochemical, FAM/TAMRA oligo cleavage fluorescence; 330,000 compounds, 0.41% hits; recombinant A3A, FAM/TAMRA ssDNA deamination fluorescence; AID 493011, 2011; DNA dC->dU-editing enzyme APOBEC-3A (Homo sapiens), P31941; inhibition, % at 20 µM;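 active = at least 40% inhibition at 20 µM here, with at most 30% in a related deaminase screen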;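 also: plate controls were A3A with DMSO for no effect and wells lacking A3A enzyme for full effect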
Target sequence (P31941 whole entry, looked up): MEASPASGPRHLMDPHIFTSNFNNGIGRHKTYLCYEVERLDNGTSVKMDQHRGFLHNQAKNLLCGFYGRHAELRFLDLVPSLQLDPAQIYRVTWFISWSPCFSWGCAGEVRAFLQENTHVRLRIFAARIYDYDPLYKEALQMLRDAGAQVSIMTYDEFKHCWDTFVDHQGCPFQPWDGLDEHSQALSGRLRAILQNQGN
APOBEC3G inh = APOBEC3G DNA deaminase inhibitors, primary screen, biochemical, fluorescence, single-stranded DNA substrate, uHTS; DNA dC->dU-editing enzyme APOBEC-3G (Homo sapiens), Q9HC16; recombinant A3G, ssDNA deamination FAM/TAMRA fluorescence; inhibition, % at 20 µM; 330,000 compounds, 0.28% hits;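 active = inhibition of at least 40% at 20 µM, with no more than 30% in the related APOBEC3A deaminase screen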;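 also: plate controls were DMSO wells with A3G for no effect and wells lacking A3G enzyme for full effect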
Target sequence (Q9HC16 whole entry, looked up): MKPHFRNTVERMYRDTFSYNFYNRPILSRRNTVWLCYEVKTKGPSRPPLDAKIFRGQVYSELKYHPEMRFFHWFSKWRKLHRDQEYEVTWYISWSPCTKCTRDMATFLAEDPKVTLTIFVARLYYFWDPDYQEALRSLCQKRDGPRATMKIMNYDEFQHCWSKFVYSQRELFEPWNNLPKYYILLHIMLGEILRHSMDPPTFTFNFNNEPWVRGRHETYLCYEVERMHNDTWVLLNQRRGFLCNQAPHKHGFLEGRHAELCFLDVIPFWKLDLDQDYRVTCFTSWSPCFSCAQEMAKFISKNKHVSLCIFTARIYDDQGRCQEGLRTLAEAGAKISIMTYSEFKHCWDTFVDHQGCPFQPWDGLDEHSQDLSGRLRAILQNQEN
GC-B act = human GC-B receptor activators, primary screen, HEK293 GC-B cells, cGMP TR-FRET, EC30 CNP; Atrial natriuretic peptide receptor 2 (Homo sapiens), P20594; 0% at EC30 CNP, 100% saturating CNP; activation, % at 10 µM; 370,000 compounds, 0.11% hits; AID 1920062, 2024;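 active = activation at 10 µM reaching about 35% in either raw or pattern-adjusted values, limit read from the data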
Neddylation inh = inhibitors of cullin neddylation, primary screen, biochemical, TR-FRET, uHTS, NAE and Ubc12 | inhibition, % at 25 µM | 360,000 compounds, 0.58% hits; in the data active = inhibition above about 36%
PfGluPho inh = PfG6PD enzyme inhibitors, primary screen, biochemical, fluorescence intensity, uHTS; glucose-6-phosphate dehydrogenase-6-phosphogluconolactonase (Plasmodium falciparum 3D7); PfGluPho enzyme, NADPH resazurin-diaphorase fluorescence; inhibition, % at 20 µM; 350,000 compounds, 0.78% hits; AID 504690, 2011;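 active = inhibition reaching at least a set limit at 20 µM in the primary screen, cut at about 59% in these data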;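 also: 0% = DMSO wells with substrate and 100% = DMSO wells lacking glucose-6-phosphate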
NPR1 activator = GC-A stimulated cGMP production enhancers – HEK293 GC-A cells, cGMP TR-FRET, EC30 ANP, primary screen | Atrial natriuretic peptide receptor 1 (Homo sapiens), P16066 | activation, % at 10 µM | 370,000 compounds, 0.14% hits | 0% at EC30 ANP, 100% saturating ANP; in the data active = activation above about 40%
APOBEC3A confirm = APOBEC3A deaminase inhibitors, retest, confirmation, selectivity assay for APOBEC3G inhibitor project, biochemical, single concentration, fluorescence readout; 1,400 compounds, 63% hits; inhibition, % at 20 µM; shares compounds with A3A deaminase; recombinant A3A, ssDNA deaminase UDG fluorescence assay;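 active = inhibition reaching a set limit, 80% of the first screen's cutoff, at 20 µM in any replicate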;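 also: plate controls were DMSO wells with A3A for no effect and wells lacking A3A enzyme for full effect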
UDG ctr A3A = E. coli UDG inhibitors, confirmation, counter-screen for APOBEC3A inhibitor project, biochemical, single concentration, fluorescence, FAM/TAMRA oligo; UDG counterscreen, FAM/TAMRA uracil oligo fluorescence; shares compounds with A3A deaminase; 1,000 tested, under 10 active; inhibition, % at 20 µM; call rule not given here
The depositor's hits bear a star; x = not tested or not shown.

SMILES	A3A deaminase	APOBEC3G inh	GC-B act	Neddylation inh	PfGluPho inh	NPR1 activator	APOBEC3A confirm	UDG ctr A3A
CCC[C@H]1[C@@H](NCc2cccs2)CC[C@@]23CCCN2C(=O)CCC[C@@H]13	x	x	-25.3	x	x	-21.0	x	x
Cc1ccc(/C=C2\SC(N)=NC2=O)s1	56.1*	-1.9	-10.7	-22.0	-1.0	3.3	-2.0	-2.1
COC(=O)C1CN(Cc2ccc(OC)cc2)CCS(=O)(=O)N1Cc1cn(Cc2ccc(C)cc2)nn1 (configuration not stated)	x	x	-7.9	x	x	-1.5	x	x
O=C(Oc1ccc(C(=S)N2CCOCC2)cc1Br)c1cc(Cl)ccc1Cl	-4.6	-4.7	0.1	7.1	-5.8	-0.3	x	x
CCN(CC(=O)Nc1ccc(OC)cc1)C(=O)c1ccc2[nH]c3c(c2c1)CC(C)CC3 (configuration not stated)	0.1	-0.7	1.3	2.4	21.9	-3.8	x	x
Cc1cccc(C(=O)N[C@H](C(=O)OCc2cc(=O)n3c(n2)sc2ccccc23)C(C)C)c1	42.9*	18.5	6.6	6.7	2.8	2.9	52.6*	2.7
CN(C(=O)C=Cc1ccccc1)c1ccccc1	x	x	-7.7	3.8	-8.9	-9.9	x	x
Cc1ccc2nc3c(nc2c1C)C(O)=C3O	65.4*	-4.1	-1.3	4.7	-15.9	0.5	6.9	8.0
COC/C=C/C1=CC2=CC(=O)C(C)(OC(=O)c3cnc4ccccc4n3)C(=O)C2=CO1 (configuration not stated)	44.2*	22.9	x	x	x	x	39.1*	x
CC(=O)Nc1ccc(S(=O)(=O)NNC(=O)c2ccc3c(c2)OCO3)cc1	-3.0	-10.0	6.5	4.6	-8.5	6.1	x	x
NC(=O)c1c(NC(=O)CSc2nnc(-c3ccco3)n2-c2ccccc2)sc2c1CCC2	41.4*	28.7	-2.2	2.6	7.1	-10.5	45.7*	-3.6
COC(=O)C1=C(C)N(CC2CC2)C(=NCCN2CCOCC2)N[C@H]1c1ccccc1	71.2*	21.5	x	-7.4	4.0	x	68.5*	1.4
C[N+](C)(C)CCN(Cc1ccc(Cl)cc1)c1ccccn1	58.2*	16.1	-3.6	10.6	-2.1	2.6	67.8*	0.9
CSCC[C@H](NC(=O)c1ccc(Cl)c(S(=O)(=O)N2CCCC2)c1)c1nc2ccccc2[nH]1	45.0*	10.9	-3.0	0.4	-11.9	-4.6	54.3*	1.5
O=C(CCc1ccccc1)N[C@H]1[C@H](OC(=O)c2ccco2)CCC[C@]12C(=O)N(Cc1ccccc1)c1ccccc12	x	x	-3.5	x	x	-5.3	x	x
O=C(c1ccc(F)cc1F)N(Cc1ccccn1)CC1CCCO1 (configuration not stated)	x	x	1.0	x	x	4.0	x	x
O=C(Nc1ccc(Cl)c(Cl)c1)C1CCCN(c2nnc(-n3cccc3)s2)C1 (configuration not stated)	x	x	-11.8	x	x	-5.2	x	x
COC(=O)c1sccc1S(=O)(=O)Nc1ccc(S(N)(=O)=O)cc1	-4.0	-10.5	-3.8	-2.0	-8.2	4.0	x	x
N#Cc1cccc(NC(=O)OCCN2C(=O)CCC23CCC(c2ccc(Cl)cc2)CC3)c1 (configuration not stated)	x	x	-14.8	x	x	-20.5	x	x
Fc1ccc(Nc2ncnc3sc4c(c23)CCC4)cc1	60.6*	-4.8	0.5	1.0	-2.4	-1.6	0.3	1.9
COc1cc2ccc3c(CCN(C)C)cc(OC)c(OC)c3c2cc1OC	54.8*	18.6	4.8	0.2	6.0	2.5	22.8	x
O=[N+]([O-])c1ccccc1/C=C/C=N/Nc1nc(N2CCCCC2)nc(N2CCCCC2)n1	78.2*	15.8	3.9	0.0	-5.4	-3.6	80.7*	-1.8
O=c1cc(CCl)nc2sc3ccccc3n12	62.5*	25.5	0.3	-1.2	-2.1	-8.1	33.8*	-3.3
C=CCN=C1N[C@@H](c2ccccc2)C(C(=O)OC)=C(C)N1CC	66.0*	23.4	x	9.5	9.1	x	58.4*	1.5
O=C(c1cc2ncc(Br)cn2n1)N1CCN(C(=O)c2ccco2)CC1	41.5*	-0.2	x	5.0	11.5	x	33.8*	-2.0
SMILES	A3A deaminase	APOBEC3G inh	GC-B act	Neddylation inh	PfGluPho inh	NPR1 activator	APOBEC3A confirm	UDG ctr A3A
CCCn1c(/C=C/c2cc[n+](C)cc2)nc2ccccc21	57.2*	18.5	2.4	30.2	2.9	24.9	62.3*	x
CC(CCN1CCC(C(O)(c2ccccc2)c2ccccc2)CC1)Oc1ccccc1C#N (configuration not stated)	x	x	-19.6	x	x	-27.8	x	x
CCn1c(C)nc2cc(S(=O)(=O)Nc3ccc(C)cc3)ccc21	66.2*	17.0	0.4	7.9	-13.8	-2.6	55.3*	1.9
Cc1nn(C(=O)c2cccnc2)c(C)c1Sc1ccccc1	2.6	-2.3	15.0	5.6	54.3	8.7	x	x
CCC[n+]1c2ccccc2cc2ccccc21	47.1*	12.4	1.3	26.2	30.8	5.1	41.9*	-2.3
Cc1cc(C)cc(C(=O)OCCN(C)C2CN(Cc3cn(Cc4ccccc4F)nn3)S(=O)(=O)C2)c1 (configuration not stated)	x	x	-3.1	x	x	0.9	x	x
COc1ccc(-c2cccc3[nH]c4c(c23)CCN2C(=O)[C@H]3[C@H](C)ON(C)[C@H]3C[C@@H]42)cc1	x	x	5.5	x	x	2.1	x	x
CCn1c(=O)c(C(=O)CN2CCN(S(=O)(=O)c3ccc(C)cc3C)CC2)c(N)n(Cc2ccccc2)c1=O	44.5*	6.8	-1.6	-4.7	24.9	-0.2	2.2	x
COC(=O)C[C@@H]1CC[C@H]2[C@@H](COc3ccc(NS(=O)(=O)c4ccccc4F)cc3C(=O)N2C)O1	x	x	-4.8	x	x	2.6	x	x
CC1(C)Oc2ccc3ccc(=O)oc3c2-c2cnoc21	50.6*	21.9	-3.8	13.3	-6.8	0.0	72.4*	-2.4
c1cc[n+](CCC[n+]2ccccc2)cc1	71.1*	26.0	0.0	-3.8	7.0	8.4	88.1*	3.1
O=C(NC1CCCCN(Cc2ccc(Cl)cc2)C1=O)C(c1ccccc1)c1ccccc1 (configuration not stated)	x	x	-1.8	x	x	-4.6	x	x

Screening data: PubChem BioAssay, Sanford-Burnham Center for Chemical Genomics
